This is an account of results in PubChem BioAssay (EPA / NIEHS).

The nature of assay [1]: ATG_CRE_CIS: Attagene CIS-FACTORIAL HepG2 Assay for human cAMP Responsive Element (CRE) binding protein 3 (AID 2282926). Particulars: HepG2 CRE cis-reporter, Attagene multiplexed mRNA; actives raise or lower the signal. In a few lines:
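Transfected HepG2 were treated for 24 hours, then RNA was extracted and reporter cDNA amplified with sequence-specific primers. Labelled fragments were separated by capillary electrophoresis, and the CRE signal was fitted bidirectionally with DMSO as baseline.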

Assay [2] deals with CCAAT/enhancer-binding protein beta (Homo sapiens) (UniProt P17676). Put plainly: ATG_C_EBP_CIS: Attagene CIS-FACTORIAL HepG2 Assay for human CCAAT/Enhancer Binding Protein (C/EBP) beta (AID 2282927). Particulars: HepG2 Attagene cis-factorial transcription factor reporter; actives raise or lower the signal. In a few lines: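 Changes in reporter mRNA, rather than exogenous chimeric receptor activity, reflect native C/EBP signalling in transfected HepG2 cells dosed for 24 h; transcripts are detected by RT-PCR and capillary electrophoresis.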

Assay [3] in a line: ATG_CMV_CIS: Attagene CIS-FACTORIAL HepG2 Assay for human CMV (Internal Marker) (AID 2282928).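 Note: endpoint acts as a background internal control marker rather than a target.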 Particulars: HepG2 CMV promoter reporter, transcription factor profiling; actives raise or lower the signal. The procedure, abridged:
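HepG2 cells transiently transfected with multiple cis-regulated reporter units; 24 h compound exposure. Reporter mRNA quantified by RT-PCR, 6-FAM primer-extension labeling, HpaI digestion and capillary electrophoresis; bidirectional fitting against DMSO baseline.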

Assay [4] can be described thus: ATG_DR4_LXR_CIS: Attagene CIS-FACTORIAL HepG2 Assay for human Liver X Receptor (LXR), DR4 submotif (AID 2282929). As to conditions: HepG2 Attagene DR4 cis-reporter, mRNA transcription; actives raise or lower the signal. In a few lines:
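After transient transfection with multiplexed cis-promoter reporter units, HepG2 cells received test chemicals for 24 h. Reporter mRNA induction, detected by fluorescence after RT-PCR and capillary electrophoresis, was scored relative to DMSO.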

Assay [5] can be described thus: ATG_AP_1_CIS: Attagene CIS-FACTORIAL HepG2 Assay for human Activator Protein 1 (AP-1) (AID 2282931). Particulars: HepG2 Attagene cis-factorial AP-1 reporter mRNA; actives raise or lower the signal. In a few lines: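 After 24 h incubation with test chemical, RNA from transfected HepG2 cells was reverse-transcribed, amplified, fluorescently labelled and digested before capillary electrophoresis. Reporters were driven by cis-regulatory promoters; activity fitted bidirectionally versus DMSO.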

Assay [6] can be described thus: ATG_AP_2_CIS: Attagene CIS-FACTORIAL HepG2 Assay for human Activator Protein 2 (AP-2) (AID 2282932). As to conditions: HepG2 AP-2 cis-reporter, Attagene transcription factor profiling; actives raise or lower the signal. The procedure, abridged: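 HepG2, transient MRTU transfection, cis-regulated reporters; 24 h compound exposure; RNA isolated, RT-PCR, 6-FAM labelling, HpaI digest, CE fluorescence. DMSO = negative control/baseline, bidirectional fit.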

Assay [7] is described as follows: ATG_BRE_CIS: Attagene CIS-FACTORIAL HepG2 Assay for human Bone Morphogenetic Protein (BMP) Response Element (BRE) (AID 2282933). Particulars: HepG2 BMP response element reporter, Attagene transcription factor profiling; actives raise or lower the signal. The procedure, abridged:
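A HepG2 multiplex reporter system measured inducible reporter mRNA 24 h post-dosing. Detection: RT-PCR, 6-FAM primer extension, HpaI digestion, capillary electrophoresis. Activity fitted bidirectionally relative to DMSO.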

Assay [8] has as its target Retinoic acid receptor alpha (Homo sapiens) (UniProt P10276). Nature of the assay: ATG_DR5_RAR_CIS: Attagene CIS-FACTORIAL HepG2 Assay for human Retinoic Acid Receptor Alpha (RARE), DR5 submotif (AID 2282934). As to conditions: HepG2 Attagene cis-factorial RARE DR5 reporter, mRNA; actives raise or lower the signal. The procedure, abridged:
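HepG2, transient cis-reporter transfection, 24 h exposure. mRNA readout: RT-PCR, FAM label, HpaI cut, capillary electrophoresis. DMSO baseline, gain/loss fitting.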

Assay [9] addresses Transcription factor E2F1 (Homo sapiens) (UniProt Q01094). Put plainly: ATG_E2F_CIS: Attagene CIS-FACTORIAL HepG2 Assay for human E2F Transcription Factor 1 (AID 2282935). Particulars: HepG2 Attagene cis-reporter, E2F reporter RNA transcripts; actives raise or lower the signal. The procedure, abridged:
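Cis-element reporter mRNA induction in transiently transfected HepG2, 24 h exposure. Activity fitted in both directions relative to DMSO negative control.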

Assay [10] is described as follows: ATG_E_Box_CIS: Attagene CIS-FACTORIAL HepG2 Assay for human Enhancer Box (E-box) (AID 2282936). Particulars: HepG2 E-box cis-reporter transcription, actives raise or lower the signal. In a few lines: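 Cells: HepG2 (human liver), transient MRTU transfection. Exposure 24 h. RNA → oligo(dT) RT → PCR → 6-FAM label → HpaI → CE. Activity fitted both directions relative to DMSO.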

A short description of assay [11]: ATG_M_61_CIS: Attagene CIS-FACTORIAL HepG2 Assay for M61 Transcription Factor (Internal Marker) (AID 2282937). Particulars: HepG2 Attagene CIS-FACTORIAL M61 internal marker reporter; actives raise or lower the signal. In a few lines: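 Using transiently transfected HepG2 liver cells, reporter transcript levels were assessed 24 h post-dosing by RT-PCR and capillary electrophoresis. Changes in either direction were fitted relative to DMSO controls.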

Assay [12] is described as follows: ATG_EGR_CIS: Attagene CIS-FACTORIAL HepG2 Assay for human Early Growth Response 1 (EGR1) (AID 2282938). Particulars: HepG2 Attagene CIS-FACTORIAL EGR reporter mRNA; actives raise or lower the signal. The procedure, abridged:
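Fluorescent capillary-electrophoresis signal of reporter cDNA fragments serves as read-out. HepG2 cells bear transiently transfected cis-promoter reporter units and are exposed 24 h; gain- or loss-of-signal is fitted against DMSO.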

The nature of assay [13]: ATG_M_19_CIS: Attagene CIS-FACTORIAL HepG2 Assay for M19 Transcription Factor (Internal Marker) (AID 2282939). Particulars: HepG2 Attagene CIS-FACTORIAL M19 internal marker reporter; actives raise or lower the signal. In a few lines:
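Chemical-treated HepG2 (24 h) with MRTU constructs; reporter transcripts detected by fluorescent RT-PCR fragment analysis on capillary electrophoresis. Internal background marker, DMSO as baseline.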

Assay [14] in a line: ATG_Ets_CIS: Attagene CIS-FACTORIAL HepG2 Assay for human Erythroblast Transformation Specific (ETS) (AID 2282941). As to conditions: HepG2 ETS cis-reporter transcription, actives raise or lower the signal. In a few lines: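 HepG2 cells transiently transfected with cis-promoter reporter transcription units were dosed for 24 h; reporter mRNA was measured by RT-PCR, 6-FAM primer extension, HpaI digestion and capillary electrophoresis, with bidirectional fitting against DMSO baseline.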

Assay [15] concerns the target Hepatocyte nuclear factor 3-beta (Homo sapiens) (UniProt Q9Y261). Nature of the assay: ATG_FoxA2_CIS: Attagene CIS-FACTORIAL HepG2 Assay for human Forkhead box A2 (FOXA2) (AID 2282942). As to conditions: HepG2 cis-reporter transcription factor activity, 24 h; actives raise or lower the signal. In a few lines: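 Fluorescence signal of reporter cDNA fragments, separated by capillary electrophoresis, reflects endogenous transcription factor activity in transfected HepG2 after 24 h. Both increases and decreases fitted against DMSO.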

Assay [16] is described as follows: ATG_GATA_CIS: Attagene CIS-FACTORIAL HepG2 Assay for human GATA Binding Protein (AID 2282944). As to conditions: HepG2 GATA cis-element reporter, Attagene multiplex mRNA; actives raise or lower the signal. The procedure, abridged:
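Transfected cis-reporter HepG2 cells were treated with chemicals for 24 hours. Total RNA was then converted to cDNA, amplified with reporter-specific primers and analysed by fluorescent capillary electrophoresis, using DMSO-treated wells as baseline.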

Assay [17] can be described thus: ATG_GLI_CIS: Attagene CIS-FACTORIAL HepG2 Assay for human Zinc Finger Protein GLI1 (AID 2282945). Particulars: HepG2, Attagene cis-factorial reporter mRNA, GLI element; actives raise or lower the signal. In a few lines: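 Bidirectional curve fits relative to DMSO, using reporter mRNA levels from RT-PCR plus capillary electrophoresis. Cells were HepG2 transiently carrying cis-regulated reporter constructs, harvested 24 h after dosing.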

Assay [18] deals with Aryl hydrocarbon receptor (Homo sapiens) (UniProt P35869). Put plainly: ATG_Ahr_CIS: Attagene CIS-FACTORIAL HepG2 Assay for human Aryl Hydrocarbon Receptor (Ahr) (AID 2282930). As to conditions: HepG2 AhR cis-factorial reporter transcription; actives raise or lower the signal. The procedure, abridged:
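HepG2, transient MRTU (cis) transfection, 24 h exposure. RNA → cDNA → PCR → 6-FAM primer extension → HpaI 2 h 37 C → CE. Fit: bidirectional, DMSO baseline.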

Assay [19] in a line: ATG_ERE_CIS: Attagene CIS-FACTORIAL HepG2 Assay for Estrogen Response Element (ERE) (AID 2282940). As to conditions: HepG2 ERE cis-reporter, Attagene RNA transcript; actives raise or lower the signal. The procedure, abridged:
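Human liver cells (HepG2) bearing transiently transfected, promoter-regulated reporter units were exposed 24 h. Reporter mRNA induction was detected by capillary electrophoresis of labelled RT-PCR products and fitted bidirectionally to DMSO.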

Several values for one entry are separate records, joined by “and”; a condition that tells them apart may be missing. Equal values may be shown once. Activity calls are given as the source filed them. Rule for the calls: active = hit-call score of the fitted dose curve at least 0.9, where 1 is the maximum; inactive = score below 0.9.

Retinoic acid receptor alpha (Homo sapiens), sequence (P10276 whole entry, looked up): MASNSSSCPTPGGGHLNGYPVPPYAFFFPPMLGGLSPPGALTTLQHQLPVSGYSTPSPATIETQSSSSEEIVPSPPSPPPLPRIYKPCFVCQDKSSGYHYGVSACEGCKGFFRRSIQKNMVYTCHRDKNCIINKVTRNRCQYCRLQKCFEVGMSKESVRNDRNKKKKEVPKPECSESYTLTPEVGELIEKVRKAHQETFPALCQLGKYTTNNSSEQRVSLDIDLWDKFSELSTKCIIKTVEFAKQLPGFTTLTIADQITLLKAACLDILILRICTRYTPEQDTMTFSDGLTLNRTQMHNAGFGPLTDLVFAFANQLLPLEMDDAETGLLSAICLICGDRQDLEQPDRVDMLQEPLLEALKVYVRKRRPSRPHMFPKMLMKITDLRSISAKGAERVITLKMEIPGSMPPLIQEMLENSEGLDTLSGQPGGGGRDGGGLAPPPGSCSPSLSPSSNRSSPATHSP
Hepatocyte nuclear factor 3-beta (Homo sapiens), sequence (Q9Y261 whole entry, looked up, the tested form may be a part): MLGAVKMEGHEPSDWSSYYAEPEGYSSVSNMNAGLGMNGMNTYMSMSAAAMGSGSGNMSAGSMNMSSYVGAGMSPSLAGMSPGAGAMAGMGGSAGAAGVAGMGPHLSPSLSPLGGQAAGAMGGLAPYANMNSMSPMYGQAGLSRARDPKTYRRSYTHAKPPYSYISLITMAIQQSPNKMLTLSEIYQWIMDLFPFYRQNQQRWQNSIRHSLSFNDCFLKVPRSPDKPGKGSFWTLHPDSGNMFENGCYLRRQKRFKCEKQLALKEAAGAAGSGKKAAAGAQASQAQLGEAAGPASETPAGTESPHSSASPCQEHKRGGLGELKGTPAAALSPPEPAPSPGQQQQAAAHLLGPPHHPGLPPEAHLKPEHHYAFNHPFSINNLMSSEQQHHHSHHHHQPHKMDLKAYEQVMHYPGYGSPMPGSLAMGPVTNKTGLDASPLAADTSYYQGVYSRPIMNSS
Aryl hydrocarbon receptor (Homo sapiens), sequence (P35869 whole entry, looked up): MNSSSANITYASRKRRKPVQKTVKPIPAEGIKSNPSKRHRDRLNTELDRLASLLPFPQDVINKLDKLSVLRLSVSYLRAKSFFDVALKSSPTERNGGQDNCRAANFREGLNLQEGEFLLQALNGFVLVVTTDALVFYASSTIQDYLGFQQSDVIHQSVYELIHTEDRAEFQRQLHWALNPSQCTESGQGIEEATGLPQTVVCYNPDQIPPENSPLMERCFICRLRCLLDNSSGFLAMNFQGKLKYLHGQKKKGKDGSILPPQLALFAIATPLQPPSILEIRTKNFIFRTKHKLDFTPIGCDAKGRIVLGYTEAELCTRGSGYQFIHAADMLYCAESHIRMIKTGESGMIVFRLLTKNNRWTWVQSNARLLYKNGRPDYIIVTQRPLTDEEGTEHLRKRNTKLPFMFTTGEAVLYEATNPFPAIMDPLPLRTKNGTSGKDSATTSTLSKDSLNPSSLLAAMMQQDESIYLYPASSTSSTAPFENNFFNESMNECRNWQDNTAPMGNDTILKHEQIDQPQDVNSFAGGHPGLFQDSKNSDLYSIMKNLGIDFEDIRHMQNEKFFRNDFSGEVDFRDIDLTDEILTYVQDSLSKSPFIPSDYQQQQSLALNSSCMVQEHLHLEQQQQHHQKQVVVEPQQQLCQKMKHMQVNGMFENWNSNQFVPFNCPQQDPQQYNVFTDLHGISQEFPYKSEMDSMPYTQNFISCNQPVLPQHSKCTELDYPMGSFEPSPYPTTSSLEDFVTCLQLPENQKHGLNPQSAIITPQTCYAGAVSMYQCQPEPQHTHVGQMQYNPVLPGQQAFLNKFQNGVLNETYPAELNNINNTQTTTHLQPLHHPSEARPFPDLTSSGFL
Transcription factor E2F1 (Homo sapiens), sequence (Q01094 whole entry, looked up): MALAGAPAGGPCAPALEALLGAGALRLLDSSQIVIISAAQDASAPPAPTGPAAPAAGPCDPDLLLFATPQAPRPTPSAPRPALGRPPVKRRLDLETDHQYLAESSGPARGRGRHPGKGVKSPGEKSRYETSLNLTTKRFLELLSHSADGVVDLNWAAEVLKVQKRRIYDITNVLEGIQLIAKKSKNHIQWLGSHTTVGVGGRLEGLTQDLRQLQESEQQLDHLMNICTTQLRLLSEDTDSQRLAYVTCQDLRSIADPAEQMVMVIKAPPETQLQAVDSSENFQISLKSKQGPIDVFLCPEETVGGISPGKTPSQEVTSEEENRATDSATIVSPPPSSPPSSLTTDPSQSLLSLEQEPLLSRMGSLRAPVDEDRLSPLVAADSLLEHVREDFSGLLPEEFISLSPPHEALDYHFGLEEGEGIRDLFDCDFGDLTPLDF
CCAAT/enhancer-binding protein beta (Homo sapiens), sequence (P17676 whole entry, looked up): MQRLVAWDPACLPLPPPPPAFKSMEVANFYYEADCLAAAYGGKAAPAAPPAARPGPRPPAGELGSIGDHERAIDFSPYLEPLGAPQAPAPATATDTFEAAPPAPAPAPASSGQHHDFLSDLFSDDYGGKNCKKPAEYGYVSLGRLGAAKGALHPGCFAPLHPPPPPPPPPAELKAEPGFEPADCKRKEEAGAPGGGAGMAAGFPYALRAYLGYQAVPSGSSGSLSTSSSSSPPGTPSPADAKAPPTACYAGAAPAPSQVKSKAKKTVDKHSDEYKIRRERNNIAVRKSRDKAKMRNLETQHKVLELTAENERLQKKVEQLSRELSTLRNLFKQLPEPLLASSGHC

With `CCCCCCCCCC(=O)O`, the compound was called inactive in [1], in assay [2], in assay [3], in [4], in [5] and in assay [6]. The call in [7], in assay [8], in assay [9], in assay [10], in assay [11] and in [12] was inactive. The compound was classed as inactive in [13], in assay [14], in assay [15], in assay [16] and in assay [17].

For `CCCCCCCCCCCC[N+](C)(C)C`, the call in [1], in [2], in [3], in assay [18], in assay [6] and in assay [8] was inactive. For the same compound, the compound was classed as inactive in [9], in [11], in assay [12], in assay [13], in assay [14] and in assay [15]. Also, the compound was called inactive in assay [16] and in assay [17]. In addition, the AC50 (usually the concentration giving half of the maximal activity seen) is 22.4 µM (active) and 33.4 µM (active) in assay [4]; 33.4 µM (active) and 12.7 µM (active) in assay [5]; 33.4 µM (active) and 27.1 µM (active) in assay [7].

In the case of `COc1cccc([C@H](O)C2CCN(CCc3ccc(F)cc3)CC2)c1OC`, the compound was classed as inactive in assay [1], in [2], in [3], in assay [18], in assay [5] and in [6]. In addition, the compound was classed as inactive in assay [7], in [8], in assay [9], in assay [11], in assay [12] and in assay [13]. The outcome in assay [19], in [14], in [15], in assay [16] and in [17] was inactive. The AC50 in assay [4] and in [10] was 100 µM (active) throughout.

With `O=C=NCCCCCCN=C=O`, the call in [1], in [2], in assay [3], in assay [4], in [18] and in assay [5] was inactive. Also, the compound was called inactive in assay [6], in assay [7], in assay [8], in [9], in [11] and in assay [12]. Besides, the call in [13], in assay [19], in assay [14], in [15], in assay [16] and in assay [17] was inactive.

On to `Oc1ccccc1`, for which the compound was classed as inactive in assay [1], in assay [2], in assay [3], in assay [4], in assay [18] and in assay [5]. Also, the outcome in assay [6], in assay [7], in [8], in assay [9], in assay [11] and in assay [12] was inactive. Also, the compound was called inactive in assay [13], in [14], in assay [15], in assay [16] and in assay [17].

Consider `CC1=CC(=O)/C(=C(/C)O)C(=O)O1`, for which the outcome in [1], in assay [2], in assay [3], in assay [4], in assay [5] and in assay [6] was inactive. In addition, the outcome in assay [7], in assay [8], in [9], in assay [10], in assay [11] and in [12] was inactive. The compound was called inactive in assay [13], in assay [19], in [14], in assay [15], in assay [16] and in assay [17].
